From PubChem
The list is not random: actives were taken first. Their share in the collection is about 1.6%.
Rce1 inhib: inhibitors of yeast Ras-converting enzyme; Q03530; yeast membranes, quenched prenylated peptide cleavage fluorescence; calls only; hit rate 0.27% among 290,000; AID 2563;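 active = fall in fluorescence gain of 50% or more versus controls, with final raw signal at or below 3038400; inconclusive = same 50% fall but final raw signal above 3038400; inactive = fall in fluorescence gain under 50%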
NSD2 inh: NSD2 (human) methyltransferase inhibition | inhibition, % at 12.5 µM | NSD2 peptide methylation, AlphaScreen, 120 min | O96028 | hit rate 0.54% among 310,000; in the data active = inhibition above about 50%
Target sequence (O96028 whole entry, looked up): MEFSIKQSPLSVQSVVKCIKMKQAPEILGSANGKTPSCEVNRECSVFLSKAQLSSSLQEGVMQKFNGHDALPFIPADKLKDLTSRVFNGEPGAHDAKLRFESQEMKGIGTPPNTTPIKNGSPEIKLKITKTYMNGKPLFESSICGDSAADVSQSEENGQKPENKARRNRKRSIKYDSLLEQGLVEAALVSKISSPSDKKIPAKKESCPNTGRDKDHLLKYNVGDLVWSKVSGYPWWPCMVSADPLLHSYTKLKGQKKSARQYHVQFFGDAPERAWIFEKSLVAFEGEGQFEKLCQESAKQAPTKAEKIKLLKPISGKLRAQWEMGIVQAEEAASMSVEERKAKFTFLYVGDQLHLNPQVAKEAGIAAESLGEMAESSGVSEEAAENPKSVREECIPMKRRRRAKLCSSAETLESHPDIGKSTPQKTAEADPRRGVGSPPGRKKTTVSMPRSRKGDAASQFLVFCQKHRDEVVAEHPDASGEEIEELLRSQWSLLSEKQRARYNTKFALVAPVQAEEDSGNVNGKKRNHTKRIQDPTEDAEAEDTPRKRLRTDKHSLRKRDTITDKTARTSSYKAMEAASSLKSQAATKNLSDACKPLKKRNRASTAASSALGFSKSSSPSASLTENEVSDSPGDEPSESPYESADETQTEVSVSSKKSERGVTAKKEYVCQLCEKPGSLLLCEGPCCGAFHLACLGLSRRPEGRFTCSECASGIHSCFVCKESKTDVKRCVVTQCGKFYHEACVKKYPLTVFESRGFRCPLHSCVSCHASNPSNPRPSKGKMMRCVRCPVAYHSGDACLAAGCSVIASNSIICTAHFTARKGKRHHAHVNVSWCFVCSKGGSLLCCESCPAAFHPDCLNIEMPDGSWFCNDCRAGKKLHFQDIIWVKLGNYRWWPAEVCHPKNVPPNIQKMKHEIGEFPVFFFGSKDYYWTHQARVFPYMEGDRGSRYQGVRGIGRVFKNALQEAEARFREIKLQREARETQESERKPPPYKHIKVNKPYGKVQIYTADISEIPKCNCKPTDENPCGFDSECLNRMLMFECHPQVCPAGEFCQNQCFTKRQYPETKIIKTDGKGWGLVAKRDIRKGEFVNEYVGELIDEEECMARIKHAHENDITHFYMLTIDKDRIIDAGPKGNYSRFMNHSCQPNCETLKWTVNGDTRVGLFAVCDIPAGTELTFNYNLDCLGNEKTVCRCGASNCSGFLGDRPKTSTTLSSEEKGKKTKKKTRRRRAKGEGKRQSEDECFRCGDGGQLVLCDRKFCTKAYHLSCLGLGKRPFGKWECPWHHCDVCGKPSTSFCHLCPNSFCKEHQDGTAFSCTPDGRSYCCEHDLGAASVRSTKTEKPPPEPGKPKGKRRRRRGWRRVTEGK
GC-A act: GC-A (human) enzyme activation; hit rate 0.14% among 370,000; HEK293 GC-A cells, cGMP TR-FRET, EC30 ANP; 0% at EC30 ANP, 100% saturating ANP; activation, % at 10 µM; in the data active = activation above about 40%
V-ATPase pH: alters yeast V-ATPase proton transport; S. cerevisiae, pHLuorin cytosolic pH fluorescence; response, % at 10 µM; hit rate 0.37% among 350,000; AID 504577; in the data active = response mostly above about 7.3%, no sharp cut-off; inactive = mostly below about 5.4%; also: actives read high
NPR2 activator: GC-B (human) receptor activation; P20594; HEK293-GC-B cells, CNP EC30, cGMP TR-FRET; 0% at EC30 CNP, 100% saturating CNP; activation, % at 10 µM; hit rate 0.11% among 370,000; AID 1920062;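 active = activation at 10 µM reaching about 35% in either raw or pattern-adjusted values, limit read from the data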
Efflux pump mplx: inhibitors of Candida antifungal efflux pumps expressed in yeast. hit rate 0.44% among 330,000. inhibition, % at 10 µM. S. cerevisiae Candida pump triplex, Nile Red efflux;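 active = plate passing quality check with inhibition over a set limit, or well fluorescence over plate mean plus 4 SD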;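 also: Nile Red retained in pooled yeast measured as flow cytometry median fluorescence; higher means more Nile Red kept so more efflux inhibition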
Large screens that a line does not name were inactive.

Cc1nnc(SCC(=O)Nc2ccc(N3CCOCC3)cc2)n1Cc1ccccc1	V-ATPase pH 23.1 (no result: Rce1 inhib)
Cc1ccc(SCCC(=O)Nc2ccc(OCc3ccccc3)cc2)cc1	none
Cc1nc(-c2ccc(Cl)cc2)sc1C(=O)NNC(=O)C(C)C	GC-A act 43.1
CC1CCC/C(=C\Nc2ccc3c(c2)OCO3)C1=O (stereo not given)	none
CCOC(=O)Cc1cc(=O)n2[nH]c(C)c(-c3ccc(OC)cc3)c2n1	GC-A act 49, NPR2 activator 51
CC(=O)N(C1=C(Cl)C(=O)c2ccccc2C1=O)C1CCCCC1	V-ATPase pH 141 (no result: NSD2 inh)
CC1=NN(c2ccccc2)C(=O)C1/C=C1\NC(=S)NC1=O (stereo not given)	NSD2 inh 102
c1ccc(-c2csc3ncnc(NCc4ccccn4)c23)cc1	V-ATPase pH 22
Cc1ccc(S(=O)(=O)N(CCc2ccccc2)CC(=O)N2CCOCC2)cc1	none (no result: Rce1 inhib, V-ATPase pH, Efflux pump mplx)
Cc1cc(NCc2ccccc2)n2ncc(-c3ccccc3)c2n1	Rce1 inhib inconclusive
COc1ccc(OC)c(/C=N/NC(=O)Cn2ccnc2C)c1	Rce1 inhib active
Cc1ccc(-n2ccnc(SCC(=O)NC3CCCC3)c2=O)cc1F	none
Cc1cccc2sc(NNC(=O)c3ccc(S(=O)(=O)N4CCCC(C)C4)cc3)nc12 (stereo not given)	V-ATPase pH 10 (no result: NSD2 inh)
Nc1nnnn1/N=C/c1cccc(OCc2ccccc2Cl)c1	Rce1 inhib active
CS(=O)(=O)N(CC(=O)Nc1ccccc1C(=O)N1CCOCC1)c1ccc(F)c(Cl)c1	V-ATPase pH 16
Cc1ccc(C(=O)N/N=C/c2cn(Cc3ccccc3)c3ccccc23)cn1	none
O=C(NC1CCCc2c1cnn2-c1cc(F)cc(F)c1)c1ccccn1 (stereo not given)	Efflux pump mplx 5.3
CCN1CCCC1CNC(=O)c1cc(N)ccc1OC (stereo not given)	none
COc1cc(-c2nc3ccccn3c2/N=C/c2ccccc2)ccc1O	Rce1 inhib active
CCOC(=O)C(Oc1ccc2c(-c3ccccc3)cc(=O)oc2c1C)c1ccccc1 (stereo not given)	none
CC(=O)Oc1ccc(N(C(C)=O)S(=O)(=O)c2ccc(Cl)cc2)c2ccccc12	V-ATPase pH 18.3
COc1ccc(-c2csc3nc(-c4ccccc4OC)oc(=O)c23)cc1	GC-A act 42
COc1ccc(-c2cc(C#N)nc(Cl)n2)cc1	GC-A act 78
O=C(Nc1ccc(Cl)c([N+](=O)[O-])c1)C(Sc1ccccc1)c1ccccc1 (stereo not given)	Rce1 inhib active
O=C(Nc1ccc(F)cc1)Oc1ccccc1N1CCOCC1	Rce1 inhib active
CC(C)CN1C(=O)C[C@@]2(C(=O)N(C)c3ccc(NS(=O)(=O)C4CC4)cc32)C1c1ccccc1 (stereo not given in full)	none (no result: Rce1 inhib, NSD2 inh, V-ATPase pH, Efflux pump mplx)
CC1(C)OC(=O)C(=Cc2ccc(-c3ccc(S(N)(=O)=O)cc3)o2)C(=O)O1	GC-A act 40
CS(=O)(=O)N(CC(=O)Nc1ccccc1C(=O)N1CCOCC1)c1cccc(F)c1	none
CCOC(=O)c1c(-c2ccccc2)csc1/N=C/C1C(=O)CC(C)(C)CC1=O	none (no result: Rce1 inhib, GC-A act, V-ATPase pH, NPR2 activator, Efflux pump mplx)
CC(C)C(=O)N1CC[C@H]2[C@H](CCCN2Cc2ccc(F)cc2)C1	none (no result: Rce1 inhib, NSD2 inh, V-ATPase pH, Efflux pump mplx)
CCC(C)(C)C1CCC2(CC1)NC(=O)N(CC(=O)Nc1nc(-c3ccc(C)cc3)cs1)C2=O (stereo not given)	none
COc1ccccc1CNC(=O)Cc1c[nH]c2ccccc12	V-ATPase pH 13 (no result: NSD2 inh)
CC[C@H](CCCCCC#N)CCC(=O)N(c1ccccc1)c1ccccc1	none (no result: Rce1 inhib, NSD2 inh, V-ATPase pH, Efflux pump mplx)
N#CC(/C(=N/S(=O)(=O)c1cccs1)c1ccccc1)c1nc2ccccc2[nH]1 (stereo not given)	Rce1 inhib active
CCn1c2ccccc2c2cc(/C=N/NC(=O)c3cc(O)cc(O)c3)ccc21	Rce1 inhib active
O=C(Nc1ccccc1)n1ccc2ccc(-c3ccc4cc[nH]c4c3)cc21	none (no result: Rce1 inhib, NSD2 inh, V-ATPase pH, Efflux pump mplx)
COc1ccc(C(=O)CSc2nnc(-c3cccc(Cl)c3)n2Cc2ccco2)cc1	none (no result: Rce1 inhib, V-ATPase pH, Efflux pump mplx)
O=C(/C=C/c1ccc(O)c(O)c1)c1ccccc1O	NSD2 inh 62
Cc1ccc(-n2nnnc2SCC(=O)NC2CCS(=O)(=O)C2)c(C)c1 (stereo not given)	none (no result: Rce1 inhib, Efflux pump mplx)
COc1cc(C(=O)Nc2cccc(C(=O)Nc3cc(C)ccn3)c2)cc(OC)c1OC	none (no result: Rce1 inhib, GC-A act, V-ATPase pH, NPR2 activator, Efflux pump mplx)
COC(=O)c1nc(N)sc1-c1ccc(Cl)c(Cl)c1	Rce1 inhib active
O=C1C=CC(=Nc2cccc3c2C(=O)c2ccccc2-3)O1	V-ATPase pH 10.7 (no result: Rce1 inhib, GC-A act, NPR2 activator, Efflux pump mplx)
C#CCNC(=O)C[C@H]1C[C@@]2(C(=O)OC)C(=C[C@H](C(C)(C)C)O[C@@H]2C)N(Cc2cccc3ccccc23)C1=O	none (no result: Rce1 inhib, NSD2 inh, V-ATPase pH, Efflux pump mplx)
O=C1OCCC1Sc1nnc(-c2ccc(Cl)cc2Cl)o1 (stereo not given)	GC-A act 70.2
N#C/C(=C\c1ccc(O)c([N+](=O)[O-])c1)c1nc2ccccc2s1	none (no result: Efflux pump mplx)
C/C(=N/NC(=O)CSc1nnc(-c2ccccc2)n1-c1ccc(Cl)cc1)c1cccc(O)c1	none (no result: Rce1 inhib, V-ATPase pH, Efflux pump mplx)
O=C(Nc1ccccc1)n1ccc(-c2ccc(-n3ccnc3)cc2)n1	Rce1 inhib active (no result: V-ATPase pH)
Cc1ccnc(NC(=O)c2cccc(NC(=O)c3ccc(Cl)cc3Cl)c2)c1	none (no result: Rce1 inhib, GC-A act, V-ATPase pH, NPR2 activator, Efflux pump mplx)
CCOC(=O)c1c(CSc2ccc(CC)cc2)oc2ccc(O)c(CN(C)C)c12	V-ATPase pH 7.6
O=C(N/N=C/c1cc2c(cc1Br)OCO2)c1ccccn1	none
O=Nc1c(O)ccc2cc(S(=O)(=O)O)ccc12	none (no result: Rce1 inhib, GC-A act, NPR2 activator, Efflux pump mplx)
CCOc1cccc(NC(=O)/C(C#N)=C\c2cn(CC(=O)O)c3ccccc23)c1	none
COc1ccc(Nc2c(-c3cccc(OC)c3)nc3nc(C)cc(C)n23)cc1	none (no result: Rce1 inhib, NSD2 inh, V-ATPase pH, Efflux pump mplx)
O=C(NCc1ccco1)c1cccc(Nc2nc3ccc(Br)cc3[nH]2)c1	none (no result: NSD2 inh)
Cc1ccc(/C=C/c2nnc(-c3cccs3)o2)cc1	none
O=C1C=CC(=O)N1CCCCCCN1C(=O)C=CC1=O	NPR2 activator 36 (no result: Rce1 inhib, V-ATPase pH)
COc1ccc(N2C(=O)CC(Sc3nnc(-c4ccccc4)o3)C2=O)cc1 (stereo not given)	none
CCCCOc1ccc(/C=c2\sc3ncnn3c2=O)cc1	GC-A act 67
CCCC(=O)Nc1c2c(nn1-c1ccccc1)CSC2	none
CC(=O)Nc1cc(C(=O)OCC(=O)c2ccc(Cl)cc2Cl)ccc1C	GC-A act 61.4
FC(F)(F)c1ccccc1NC(=S)OCCN1CCCC12CCC(c1ccccc1)CC2 (stereo not given)	none (no result: Rce1 inhib, NSD2 inh, V-ATPase pH, Efflux pump mplx)
O=c1[nH]c(Nc2ccc(F)cc2)cc2ccccc12	NSD2 inh 97
Cc1nn(Cc2ccc(F)cc2)c2sc(C(=O)Nc3ccc(N4CCOCC4)cc3N3CCOCC3)cc12	NPR2 activator 40
Cc1ccc(-n2c(SCC(=O)N/N=C/C=C\c3ccccc3[N+](=O)[O-])nnc2-c2ccccc2)cc1	none (no result: Rce1 inhib, V-ATPase pH, Efflux pump mplx)
Cc1ccnc(N/C=C(/NC(=O)c2ccccc2)C(=O)N/N=C\c2ccc(Cl)cc2)n1	GC-A act 52.3
CCOC(=O)COc1ccc(C(C)c2ccc(NC(=O)OC(C)(C)C)cc2)cc1 (stereo not given)	none (no result: Rce1 inhib, NSD2 inh, V-ATPase pH, Efflux pump mplx)
C#CCOCCOCCOCCNc1nc(N2CCN(C(=O)Cn3cc(CCCN=C(N)N)nn3)CC2)nc(N2CCN(C(=O)[C@H](Cc3ccc(O)cc3)n3cc(CCO)nn3)CC2)n1	none (no result: Rce1 inhib, V-ATPase pH, Efflux pump mplx)
COc1ccc(Cn2cc(CN3[C@@H](CC(C)C)COc4ccc(Cl)cc4S3(=O)=O)nn2)cc1	none (no result: Rce1 inhib, NSD2 inh, V-ATPase pH, Efflux pump mplx)
